# Experimental data: PubChem BioAssay (NCATS)
# Several values for one entry are separate records, joined by “and”; a condition that tells them apart may be missing. Equal entries are not always repeated. Results filed as inconclusive are left out. Where a structure was tested more than once in an assay, its records may differ in their call. Activity calls are given as the source filed them. Calls follow the shape of the full dose curve.
# Assay: Primary qHTS to identify inhibitors of SARS-CoV-2 cell entry (AID 1645846); also: nearly all actives have a fitted effect of over 45% in size
# Conditions: SARS-CoV-2 pseudovirus cell entry assay, luminescence; activity change, negative = inhibition: at 57.1 µM (top of the series) unless noted; series mostly up to 57.1 µM
# From the text: Assay Provider: Wei Zheng, Ph.D.
# National Center for Advancing Translational Sciences, National Institute of Health, Rockville, MD.
# SARS-CoV-2 spike protein, within the viral envelope, mediates viral attachment and infection of host cells. The SARS-CoV-2 spike protein specifically binds to the host receptor ACE2 (Angiotensin-converting enzyme 2). This interaction promotes endocytosis of the viral particle, additional events lead to viral-host cell membrane fusion and release of the viral contents, allowing viral replication.
# While SARS-CoV-2 requires BSL-3 facilities for live virus work, pseudotyped partices (PP) that incorporate SARS-CoV-2 spike proteins without replication elements could facilitate studies on viral entry mechanisms in a BSL-2 setting. This PP cell entry assay could also enable screening of small molecule compound libraries in BSL-2 setting to identify inhibitors of SARS-CoV-2 cell entry.
# PROTOCOL TABLE (format as described by Inglese J, Shamu CE and Guy RK. 2007)
# SEQUENCE No. (e.g., 1, 2, 3, etc.); […] (e.g., Cells, Incubation, Reagent, etc.); VALUE and DESCRIPTION.
# 1. Cells. Seed 1500 HEK293-ACE2 cells (Expi293F with stable expression of human ACE2) in 2 uL/well media (DMEM, 10% FBS, 1x L-glutamine, 1x Pen/Strep, 1 ug/ml puromycin) in white 1536-well assay plates (Greiner #782073).
# 2. Incubation. Incubate at 37C with 5% CO2 overnight (~16 h).
# 3. Compounds. Dispense 23 nL/well compounds in DMSO via pin transfer.
# 4. Incubation. Incubate for 1 hr at 37C 5% CO2.
# 5. Reagent. Dispense 2 uL/well of SARS-CoV-2-S pseudotyped particles. [a] PPs are produced with murine leukemia virus pseudotyping. [b] SARS-CoV-2-S is Wuhan-Hu-1 sequence (BEI #NR-52420) with C-terminal 19 amino acid truncation.
# 6. Centrifuge. […]
# 7. Incubation. Incubate at for 48 hr at 37C 5% CO2
# 8. Centrifuge. Remove supernatant with gentle centrifugation using a Blue Washer (BlueCat Bio).
# 9. Reagent. Dispense 4 uL/well of Bright-Glo Luciferase detection reagent (Promega #E2620).
# 10. Incubation. Incubate for 5 min at room temperature.
# 11. Detection. Read luminescence signal (Viewlux plate reader, PerkinElmer). Data was normalized with wells containing SARS-CoV-2-S PP as 100%, and wells containing bald PP (no fusion protein) as 0%.
# Potency is read from the fitted curve at half-maximal effect.
Compound,Potency,"activity change, negative = inhibition"
CC(C)=CC1C(C(=O)OCc2cccc(Oc3ccccc3)c2)C1(C)C (stereo not given),inactive,
CO[C@@]12[C@H](COC(N)=O)C3=C(C(=O)C(C)=C(N)C3=O)N1C[C@@H]1N[C@@H]12,4.47 µM (active),-40.7%
O=C(O)CCCc1ccccc1,inactive,
Cc1ccccc1N1C(=O)c2cc(S(N)(=O)=O)c(Cl)cc2NC1C (stereo not given),inactive,-97.4%
CC(C)NCC(O)COc1ccc(CCOCC2CC2)cc1 (stereo not given),,-14.6% and -1.57%
N[C@@H]1C[C@H]1c1ccccc1,inactive,-29.3%
CC(c1cc2ccccc2s1)N(O)C(N)=O (stereo not given),,4.54% and -93%
CCOC(=O)[C@H](CCc1ccccc1)N[C@@H](C)C(=O)N1[C@H](C(=O)O)C[C@@H]2CCC[C@@H]21,inactive,
O=P(O)(O)C(O)(Cc1cccnc1)P(=O)(O)O,,4.27% and -14.8%
CC[C@H](C)C(=O)O[C@H]1C[C@@H](C)C=C2C=C[C@H](C)[C@H](CC[C@@H]3C[C@@H](O)CC(=O)O3)[C@H]21,inactive,
O=NN(CCCl)C(=O)NC1CCCCC1,inactive,-8.29%
COc1cccc2c1C(=O)c1c(O)c3c(c(O)c1C2=O)C[C@@](O)(C(=O)CO)C[C@@H]3O[C@H]1C[C@H](N)[C@H](O)[C@H](C)O1,,-93.7%
CCCN(CCC)S(=O)(=O)c1ccc(C(=O)O)cc1,,-14.9%
Cc1ncc(CNC(=O)N(CCCl)N=O)c(N)n1,inactive,
CC(=O)Oc1ccccc1C(=O)Nc1ncc([N+](=O)[O-])s1,5.62 µM (active) and inactive,
COc1ccccc1OCC(O)COC(N)=O (stereo not given),inactive,
Cc1ccc(C)c(OCCCC(C)(C)C(=O)O)c1,inactive,-8.37%

Compound,Potency,"activity change, negative = inhibition"
C[C@]12CC[C@H]3[C@@H](CCC4=CC(=O)CC[C@@H]43)[C@@H]1CC[C@@H]2OC(=O)CCc1ccccc1,,2.01%
O=C(c1ccc(OCCN2CCCCC2)cc1)c1c(-c2ccc(O)cc2)sc2cc(O)ccc12,31.6 µM (active),
NC(=O)OCC(COC(N)=O)c1ccccc1,inactive,-1.23%
C[C@H]1[C@H](NC(=O)/C(=N/OC(C)(C)C(=O)O)c2csc(N)n2)C(=O)N1S(=O)(=O)O (stereo in doubt),inactive,
CC[C@@]1(c2ccccc2)NC(=O)N(C)C1=O,,-24.8%
CCOc1ccc2ccccc2c1C(=O)N[C@@H]1C(=O)N2[C@@H]1SC(C)(C)[C@@H]2C(=O)O,inactive,
O=C1[C@H](CC[C@H](O)c2ccc(F)cc2)[C@@H](c2ccc(O)cc2)N1c1ccc(F)cc1,,1.63% and -17.2%
C[n+]1ccccc1/C=N/O,inactive,
Cc1cnc(C(=O)NCCc2ccc(S(=O)(=O)NC(=O)NC3CCCCC3)cc2)cn1,,3.67%
Nc1nnc(-c2cccc(Cl)c2Cl)c(N)n1,inactive,
CN1C(=O)CC(C)(c2ccccc2)C1=O (stereo not given),,-13.4%
Cc1cn([C@H]2C=C[C@@H](CO)O2)c(=O)[nH]c1=O,,-21.1%
CN(CCOc1ccc(CC2SC(=O)NC2=O)cc1)c1ccccn1 (stereo not given),inactive,-30.2%
O=C1OCCN1/N=C/c1ccc([N+](=O)[O-])o1,inactive,
CC(C)(O)c1ccccc1CC[C@@H](SCC1(CC(=O)O)CC1)c1cccc(/C=C/c2ccc3ccc(Cl)cc3n2)c1,inactive,
CCCC1CCCCN1 (stereo not given),inactive,
